# Assay results: PMC10812921, “Transcriptional Coactivator BOB1 (OBF1, OCA-B) Modulates the Specificity of DNA Recognition by the POU-Domain Factors OCT1 and OCT2 in a Monomeric Configuration”
# Biological target: POU1 (OCT1 POU domain);BOB1 (OBF1, OCA-B) (human;human, UniProt P14859;Q16633 260-458;1-256, |)
# Test: EMSA-SELEX-seq; with BOB1 (ternary complex band); 20 mM Tris-HCl pH 7.6, 140 mM NaCl, 10% glycerol, 0.5 mM EDTA, 0.05% Triton X-100, 0.1 mg/mL BSA, 0.1 mg/mL poly(dI-dC), 5 mM DTT, room temperature, 20 min; high values mean tight binding
# Settings: protein: recombinant;recombinant; copies: 1;1; dsDNA, one strand shown
# How it was run: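 Binding preference is reported as the percentage of sequenced 8-mers that match a motif pattern. Tagged POU-domain proteins were made in E. coli BL21, purified under denaturing conditions and renatured. A 30 ng portion was combined with 300 ng of a PCR-amplified double-stranded random 35-nt library, with or without 28 ng coactivator protein, in 20 μL Tris–HCl pH 7.6 binding buffer for 20 min at RT. Complex bands were excised from native 6% PAGE, eluted and PCR-amplified over four rounds before Illumina sequencing.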
row,Sequence,binding signal
1,AAGACAAA,0.0706 % of ANNNNAAN 8-mers
2,ACACGAAT,0.0379 % of ANNNNAAN 8-mers
3,AAGTAAAG,0.0687 % of ANNNNAAN 8-mers
4,ATCTCAAC,0.0254 % of ANNNNAAN 8-mers
5,ACTTTAAA,0.0652 % of ANNNNAAN 8-mers
6,AATTAAAC,0.0905 % of ANNNNAAN 8-mers
7,ACCGGAAC,0.0133 % of ANNNNAAN 8-mers
8,ACGAAAAA,0.0578 % of ANNNNAAN 8-mers
9,ACTCAAAT,0.127 % of ANNNNAAN 8-mers
10,AGGGGAAC,0.0355 % of ANNNNAAN 8-mers
11,AGATCAAT,0.0355 % of ANNNNAAN 8-mers
12,AGAACAAA,0.032 % of ANNNNAAN 8-mers
13,ATTCGAAG,0.0464 % of ANNNNAAN 8-mers
14,ACATAAAA,0.073 % of ANNNNAAN 8-mers
15,AATTTAAA,0.303 % of ANNNNAAN 8-mers
16,AAGGTAAA,0.144 % of ANNNNAAN 8-mers
17,AGCAGAAG,0.0308 % of ANNNNAAN 8-mers
18,ATTGGAAG,0.0371 % of ANNNNAAN 8-mers
19,ATTTTAAC,0.0652 % of ANNNNAAN 8-mers
20,ATGCAAAA,3.15 % of ANNNNAAN 8-mers

row,Sequence,binding signal
1,AACTCAAA,0.0445 % of ANNNNAAN 8-mers
2,ATACGAAA,0.0698 % of ANNNNAAN 8-mers
3,ATTGGAAT,0.0968 % of ANNNNAAN 8-mers
4,ATTAAAAG,0.115 % of ANNNNAAN 8-mers
5,AGGAAAAA,0.18 % of ANNNNAAN 8-mers
6,AGCGCAAG,0.0144 % of ANNNNAAN 8-mers
7,AGTAGAAC,0.0242 % of ANNNNAAN 8-mers
8,AAACCAAA,0.0761 % of ANNNNAAN 8-mers
9,ATCTTAAC,0.0402 % of ANNNNAAN 8-mers
10,AGACGAAT,0.0418 % of ANNNNAAN 8-mers
11,ACGGGAAC,0.0215 % of ANNNNAAN 8-mers
12,AGCACAAT,0.0258 % of ANNNNAAN 8-mers
13,AGCCCAAT,0.0226 % of ANNNNAAN 8-mers
14,ATTTTAAG,0.0964 % of ANNNNAAN 8-mers
15,ATAGAAAA,0.0695 % of ANNNNAAN 8-mers
16,ACATAAAG,0.0663 % of ANNNNAAN 8-mers
17,AATTTAAC,0.117 % of ANNNNAAN 8-mers
18,ACTGGAAG,0.0211 % of ANNNNAAN 8-mers
19,ACCGTAAG,0.0195 % of ANNNNAAN 8-mers
